Screening results (PubChem)
A selection: hits, their analogues and other compounds. The true share with any hit is near 27%.
CYP2C19 activ = human CYP2C19 activators, primary screen, biochemical, luminescence; Cytochrome P450 2C19 (Homo sapiens), P33261; 96,000 tested, under 10 active; recombinant CYP2C19, luciferin-H EGE luminescence; hits give high values; 0 = fully inhibited enzyme, 1 = untreated enzyme; activation factor at 5 µM;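 active means activation factor of at least 2 at 5 µM in the primary screen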;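 further: 0 = wells with 2.5 mM tranylcypromine and 1 = vehicle-only wells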
Target sequence (P33261 whole entry, looked up): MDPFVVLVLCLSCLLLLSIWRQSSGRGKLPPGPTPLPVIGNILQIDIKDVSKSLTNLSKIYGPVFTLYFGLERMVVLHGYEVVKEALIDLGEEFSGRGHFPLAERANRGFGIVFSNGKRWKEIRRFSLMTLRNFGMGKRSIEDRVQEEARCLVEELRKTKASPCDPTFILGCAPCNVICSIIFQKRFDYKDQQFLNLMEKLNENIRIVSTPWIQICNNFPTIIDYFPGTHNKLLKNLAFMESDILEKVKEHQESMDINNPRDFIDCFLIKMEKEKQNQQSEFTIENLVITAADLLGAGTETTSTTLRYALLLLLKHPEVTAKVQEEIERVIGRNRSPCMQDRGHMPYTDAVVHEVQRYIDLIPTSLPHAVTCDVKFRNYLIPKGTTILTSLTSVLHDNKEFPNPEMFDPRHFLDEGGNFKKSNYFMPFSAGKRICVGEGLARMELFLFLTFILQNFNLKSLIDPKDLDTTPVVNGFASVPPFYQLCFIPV
CYP2C9 inhib = blockers of cytochrome P450 2C9 activity – biochemical, luminescence, ADME assay, primary screen; P11712; CYP2C9 Supersomes, luciferin-H conversion; inhibition, % at 5 µM; 96,000 tested, 20% active;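 active means blocking of liver enzyme CYP2C9 beyond about 50% at 5 µM, limit read from the data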
sEH act = soluble epoxide hydrolase activators, primary screen, biochemical, human sEH; AID 717, 2007; 91,000 tested, 0.04% active; activation, % at 2 µM; purified human sEH enzymatic activity, activator screen; in the data active means activation above about 37%
sEH inhibitor = soluble epoxide hydrolase inhibitors, primary screen, biochemical, human sEH | recombinant human sEH enzymatic activity assay | Bifunctional epoxide hydrolase 2 (Homo sapiens), P34913 | 91,000 tested, 0.34% active | inhibition, % at 2 µM; in the data active means inhibition above about 80%
CYP2C9 activ = human CYP2C9 activators, primary screen, biochemical, luminescence | activation factor at 5 µM | Cytochrome P450 2C9 (Homo sapiens), P11712 | 96,000 tested, 1.4% active | AID 1024, 2008 | recombinant CYP2C9, luciferin-H conversion; hits give high values; factor 1 = untreated enzyme, 0 = blocked;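 active means activation factor of 2 or more for CYP2C9 at a 5 µM dose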;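 further: 0 = sulfaphenazole-blocked wells and 1 = vehicle-only wells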
CYP2C19 inh = blockers of cytochrome P450 2C19 activity – biochemical, luminescence, ADME assay, primary screen | 96,000 tested, 21% active | inhibition, % at 5 µM | CYP2C19 Supersomes, luciferin-H EGE luminescence, 30 min;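 active means CYP2C19 inhibition above a set limit at 5 µM in the primary screen, cut at about 50% in these data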;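 further: plate controls were negative control wells for no effect and 2.5 mM tranylcypromine positive control for full effect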
* = called active by the depositor; . = no result given.

SMILES	CYP2C19 activ	CYP2C9 inhib	sEH act	sEH inhibitor	CYP2C9 activ	CYP2C19 inh
O=C1CC(SCc2nc3ccccc3[nH]2)C(=O)N1c1ccc(Cl)cc1 (stereo unspecified)	0.7	24.6	-4.0	2.9	0.8	31.8
O=C(NCCCCCCNC(=O)c1ccc(Br)s1)c1ccc(Br)s1	.	.	-56.3	57.6	.	.
O=C(CCCn1c(=O)c2ccccc2n(Cc2ccccc2)c1=O)NCc1ccco1	0.1	32.7	-5.6	6.5	0.7	90.1*
CCCCCn1nc(C)c2c(C)cc(=O)[nH]c21	.	.	6.5	-3.9	.	.
CS(=O)(=O)N(Cc1ccccc1F)c1ccccc1	.	.	32.1	-32.1	.	.
O=C(CCn1c(=O)oc2ccccc21)NCc1ccc2c(c1)OCO2	0.7	-2.6	.	.	1	25.6
CCNS(=O)(=O)c1ccc(C(=O)Nc2ccccc2)cc1	1.1	96.9*	-6.8	2.7	0	-10.8
COc1cc(-c2nnc(SCC(=O)Nc3ccc4c(c3)OCCO4)o2)cc(OC)c1OC	0.8	75.3*	5.3	-2.4	0.2	20.9
CCOC(=O)CN1C(=O)C(O)(CC(=O)c2ccc3c(c2)CCCC3)c2ccccc21 (stereo unspecified)	.	.	-14.3	14.3	.	.
CCOc1ccc(C2C(C(=O)OC)=C(C)N=C3SCCC(=O)N32)cc1OCC (stereo unspecified)	0.9	25.5	.	.	0.7	12.4
CCCCn1c(SCC(=O)Nc2ccc(OC)cc2)nc2ccc(N3CCOCC3)cc2c1=O	0.2	100.0*	9.3	-9.2	0	83.8*
Cc1c(Cl)ccc2c1NC(=O)[C@]21[C@@H]2C(=O)N(Cc3ccccc3)C(=O)[C@@H]2[C@@H]2CCCN21	0.3	73.0*	0.2	1.6	0.3	65.5*
COC(=O)COc1ccc(S(=O)(=O)NCc2cccnc2)cc1C	0.6	1.5	12.3	-15.2	1	38.6
O=C(CN1CCC(n2nnc3cc(F)ccc32)CC1)N1CCCc2ccccc21	0.3	9.6	3.8	-2.3	0.9	65.9*
CCCc1cc(-c2[nH]ncc2-c2ccc3c(c2)OCCCO3)c(O)cc1O	0	100.0*	-19.9	20.1	0	100.0*
O=C(Nc1ccc(NC(=O)C2CC2)nc1)c1ccccn1	0.9	-15.7	0.4	0.0	1.2	13.1
O=C(Nc1ccc2c(c1)OCO2)C1CCN(Cc2cnn(-c3ccccc3)c2-n2cccc2)CC1	0.8	69.4*	-66.1	65.8	0.3	21.1
COC(=O)c1cccc(NC(=O)NC23CC4CC(CC(C4)C2)C3)c1	0.9	1.8	13.1	-15.1	1	12.0
Cc1c(C(=O)O)oc2ccc(S(=O)(=O)NCc3ccccc3)cc12	1.3	-24.1	13.6	-9.4	1.2	-26.4
COc1ccc(NC(=O)c2cccnc2N2CCCCC2)cc1	.	.	-0.1	1.5	.	.
O=C(Nc1ccc(N2CCCCC2)cc1)c1cccnc1	0.7	67.8*	0.1	1.2	0.3	31.5
C/C(=N\NC(=O)C1CC1c1ccccc1)c1cccs1 (stereo unspecified)	0.1	51.4*	10.3	-5.8	0.5	88.2*
CCCCn1c(SCC(=O)NCc2ccco2)nc2ccc(N3CCOCC3)cc2c1=O	0.8	59.6*	.	.	0.4	21.9
CCN(CC(=O)Nc1c(C(=O)OC)[nH]c2ccc(C)cc12)c1ccc2c(c1)OCO2	0.8	62.5*	-22.5	22.2	0.4	23.3
Cc1c(C(=O)O)oc2ccc(S(=O)(=O)N(CC(C)C)CC(C)C)cc12	1.1	35.9	.	.	0.6	-5.4
SMILES	CYP2C19 activ	CYP2C9 inhib	sEH act	sEH inhibitor	CYP2C9 activ	CYP2C19 inh
Cc1cc(NC(=O)c2cnn3c(C(F)(F)F)cc(-c4ccc(Br)cc4)nc23)no1	0.8	33.5	0.3	-2.1	0.7	23.7
O=C1C(=O)N(CCCN2CCOCC2)C(c2cccs2)/C1=C(/O)c1ccc2c(c1)OCO2 (stereo unspecified)	.	.	3.3	-4.0	.	.
O=C(Oc1oc(-c2ccco2)nc1C=Nc1ccc(Cl)cc1)c1ccco1	1.1	10.3	7.6	-7.4	0.9	-5.6
Cc1ccc(-n2nc(C)c3c2OC(N)=C(C#N)C3c2ccco2)cc1 (stereo unspecified)	0.8	36.7	-7.9	7.4	0.6	18.1
Cc1ccc(OCC(=O)N2CCCCC2)c(Br)c1	0.1	-9.0	7.5	-7.6	1.1	85.4*
O=C(COC(=O)c1ccccn1)NC12CC3CC(CC(C3)C1)C2	0.2	22.0	2.9	-0.2	0.8	79.7*
COc1ccc(NC(=O)c2ccccc2NC(=O)c2ccco2)c(OC)c1	0.8	59.2*	-9.4	9.1	0.4	24.0
CC1=CCC2(CO)COC(c3ccccc3O)C1C2 (stereo unspecified)	0.6	11.7	.	.	0.9	35.1
COc1ccc(/C=N/NS(=O)(=O)c2ccc(C)cc2)cc1OC(=O)c1ccc(C)cc1	1	88.1*	-7.6	9.3	0.1	4.4
CS(=O)(=O)c1nc(-c2ccc(Br)cc2)cc(-c2ccccc2)c1C#N	0.4	73.2*	-10.2	10.3	0.3	57.2*
O=c1cc2[nH]c3ccccc3c(=O)n2nc1-c1ccccc1	0.6	71.1*	4.2	-1.2	0.3	37.2
Cc1ccccc1N1CCN(S(=O)(=O)c2ccccc2)CC1	.	.	0.9	0.3	.	.
C=CCSc1nc(Oc2ccccc2)c2sccc2n1	0.5	34.3	12.6	-11.9	0.7	54.0*
CN(C)C(=O)c1c(NC(=O)c2ccco2)sc2c1CCCCC2	.	.	2.2	0.2	.	.
O=Cc1ccc(OC(=O)C2CC(=O)N(c3ccc(F)cc3)C2)cc1 (stereo unspecified)	1	-1.4	0.4	-0.6	1	-4.7
O=C1c2[nH]nc(-c3ccccc3O)c2C(c2ccccc2F)N1Cc1ccco1 (stereo unspecified)	0.1	94.9*	19.1	-17.6	0.1	85.1*
COc1ccc(C(=O)OC(C(=O)c2ccccc2)c2ccccc2)cc1 (stereo unspecified)	0.4	78.1*	9.1	-8.6	0.2	57.9*
CN(c1ccc(C(=O)NCc2ccc3c(c2)OCO3)cc1)S(C)(=O)=O	1.2	-13.0	-22.6	21.2	1.1	-17.8
Cn1c(=O)[nH]c(=O)c2c1nc(SCCN1CCCCC1)n2CCCc1ccccc1	0.9	39.2	.	.	0.6	13.3
CC(C)CC(=O)NC(NCC1CCCO1)C(Cl)(Cl)Cl (stereo unspecified)	0.4	31.8	5.3	-8.5	0.7	57.0*
CCCNC(=O)c1ccc2nc(-c3ccccc3)c(-c3ccccc3)nc2c1	0.9	51.2*	10.3	-7.3	0.5	6.6
O=C(Nc1cccc(C(F)(F)F)c1)c1cccnc1N1CCCC1	0.5	-239.1	-0.8	6.3	3.4*	47.5
